We go through nine compounds from PubChem BioAssay (NCI).

Several values for one entry are separate records, joined by “and”; a condition that tells them apart may be missing. Equal values may be shown once. Compounds without any hit were thinned out: in the full panel of roughly 83,000, 20% have a hit.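 96-well plates, one dose, 48 hours. Percent growth reported; active if below 10.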 Activity calls are given as the source filed them.

Test systems include SR leukemia; RPMI-8226 leukemia; OVCAR-8 ovarian; OVCAR-5 ovarian; OVCAR-4 ovarian; SK-OV-3 ovarian; IGROV1 ovarian; OVCAR-3 ovarian; HS 578T breast; NCI/ADR-RES ovarian; T-47D breast; BT-549 breast; MDA-MB-435 melanoma; SW-620 colon; HCT-116 colon; HCC-2998 colon; KM12 colon; MCF7 breast.
What all share (experiment): NCI-60 one-dose screen, 48 h (100 = growth as untreated, 0 = no growth, -100 = all killed)
Common to all, as to conditions: 10 µM unless noted

With `CC1CCCC(=O)O1` (configuration not stated), the growth with SR leukemia was 104% (inactive); with RPMI-8226 leukemia, 96.7% (inactive) and 94.7% (inactive); with OVCAR-8 ovarian, 110% (inactive) and 95.2% (inactive); with OVCAR-5 ovarian, 101% (inactive); in the test on OVCAR-4 ovarian, 96% (inactive) and 104% (inactive); with SK-OV-3 ovarian it was 98% (inactive) and 110% (inactive). The growth is 96% (inactive) and 99.9% (inactive) in the test with IGROV1 ovarian; 103% (inactive) and 115% (inactive) in the test on OVCAR-3 ovarian; 110% (inactive) and 105% (inactive) in the test on HS 578T breast; 103% (inactive) and 99.8% (inactive) in the test with NCI/ADR-RES ovarian; 101% (inactive) and 106% (inactive) in the test with T-47D breast; 104% (inactive) and 105% (inactive) with BT-549 breast. Moreover, the growth in the test on MDA-MB-435 melanoma was 97.2% (inactive) and 107% (inactive); in the test with SW-620 colon it was 105% (inactive) and 104% (inactive); with HCT-116 colon, 105% (inactive) and 94.6% (inactive); in the test with HCC-2998 colon, 98.3% (inactive); in the test with KM12 colon it was 97.7% (inactive) and 106% (inactive).

For the compound `O=C(Nc1cccc(-n2ccc3c(NC(=O)c4ccccc4)nccc32)c1)c1ccc(Cl)c(C(F)(F)F)c1`, the growth in the test on SR leukemia was -21.7% (active) and 4.99% (active); in the test on RPMI-8226 leukemia it was -47.6% (active) and 32.3% (inactive); in the test with OVCAR-8 ovarian it was 44.6% (inactive); in the test on OVCAR-5 ovarian it was 16.2% (inactive) and 76.5% (inactive); with OVCAR-4 ovarian, 6.88% (active) and 70.1% (inactive); in the test on SK-OV-3 ovarian, 11.8% (inactive) and 70.6% (inactive). For the same compound, the growth in the test with IGROV1 ovarian was 4.27% (active) and 56.4% (inactive); in the test on OVCAR-3 ovarian it was -86.6% (active) and 51.6% (inactive); in the test on HS 578T breast, 90.1% (inactive); in the test on NCI/ADR-RES ovarian it was -33% (active) and 58.4% (inactive); in the test on T-47D breast it was -36.7% (active) and 88.1% (inactive); in the test with BT-549 breast it was -75.1% (active) and 76.7% (inactive). Besides, the growth in the test on MDA-MB-435 melanoma is -59% (active) and 54.9% (inactive); in the test on SW-620 colon, -73.8% (active) and 48.8% (inactive); in the test on HCT-116 colon it was -99.1% (active) and 32.4% (inactive); in the test on KM12 colon, -54.5% (active) and 42.7% (inactive).

Take `O=C1OC2(c3ccccc31)c1ccc(O)c(O)c1Oc1c2ccc(O)c1O`: the growth with SR leukemia is -17.7% (active) and 101% (inactive); in the test with RPMI-8226 leukemia, 113% (inactive) and 109% (inactive); with OVCAR-8 ovarian, 107% (inactive); in the test on OVCAR-5 ovarian, 92.1% (inactive) and 115% (inactive); in the test with OVCAR-4 ovarian, 89.7% (inactive) and 108% (inactive); with SK-OV-3 ovarian it was 106% (inactive) and 98.8% (inactive). For the same compound, the growth is 117% (inactive) and 124% (inactive) in the test with IGROV1 ovarian; 98.7% (inactive) and 107% (inactive) with OVCAR-3 ovarian; 112% (inactive) and 132% (inactive) in the test with HS 578T breast; 107% (inactive) and 104% (inactive) in the test with NCI/ADR-RES ovarian; 106% (inactive) and 99.5% (inactive) in the test on T-47D breast; 118% (inactive) with BT-549 breast. Also, the growth was 112% (inactive) and 130% (inactive) with MDA-MB-435 melanoma; 105% (inactive) and 113% (inactive) with SW-620 colon; 110% (inactive) and 102% (inactive) with HCT-116 colon; 104% (inactive) and 109% (inactive) in the test on HCC-2998 colon; 104% (inactive) and 113% (inactive) in the test on KM12 colon.

In the case of `Cc1ccc2nc3c(nc2c1)-c1cccc2cccc-3c12`, the growth is 64.9% (inactive) in the test with SR leukemia; 89.9% (inactive) in the test with RPMI-8226 leukemia; 69.6% (inactive) with OVCAR-8 ovarian; 94.6% (inactive) in the test on OVCAR-5 ovarian; 92% (inactive) in the test on OVCAR-4 ovarian; 112% (inactive) in the test on SK-OV-3 ovarian. The growth with IGROV1 ovarian was 63.9% (inactive); with OVCAR-3 ovarian, 88.1% (inactive); in the test on HS 578T breast, 92.9% (inactive); with NCI/ADR-RES ovarian, 86.1% (inactive); with T-47D breast it was 87.6% (inactive); with BT-549 breast, 111% (inactive). For the same compound, the growth was 71.1% (inactive) with SW-620 colon; 38.3% (inactive) with MCF7 breast; 89.4% (inactive) with HCT-116 colon; 103% (inactive) in the test on HCC-2998 colon; 75.4% (inactive) in the test with KM12 colon.

On to `CCN(CC)C(=O)c1cccnc1`, for which the growth in the test on SR leukemia was 90.5% (inactive); with RPMI-8226 leukemia, 105% (inactive); in the test on OVCAR-8 ovarian, 98.8% (inactive); in the test on OVCAR-5 ovarian, 99.4% (inactive); in the test on OVCAR-4 ovarian it was 112% (inactive); with SK-OV-3 ovarian, 109% (inactive). The growth was 130% (inactive) in the test with IGROV1 ovarian; 109% (inactive) in the test on OVCAR-3 ovarian; 108% (inactive) in the test with HS 578T breast; 111% (inactive) in the test on NCI/ADR-RES ovarian; 114% (inactive) in the test with T-47D breast; 98.5% (inactive) in the test with BT-549 breast. The growth is 97.9% (inactive) in the test on MDA-MB-435 melanoma; 106% (inactive) in the test with SW-620 colon; 108% (inactive) in the test with MCF7 breast; 109% (inactive) in the test with HCC-2998 colon; 104% (inactive) in the test with KM12 colon.

As for `Cc1ccc(S(=O)(=O)NCN2C(=O)c3ccccc3C2=O)cc1`, the growth in the test on SR leukemia is 101% (inactive); with RPMI-8226 leukemia, 103% (inactive); in the test with OVCAR-8 ovarian it was 108% (inactive); in the test on OVCAR-5 ovarian it was 110% (inactive); with OVCAR-4 ovarian, 96.7% (inactive); in the test with SK-OV-3 ovarian, 98.4% (inactive). Besides, the growth in the test with IGROV1 ovarian is 107% (inactive); with OVCAR-3 ovarian, 113% (inactive); with HS 578T breast it was 108% (inactive); in the test with NCI/ADR-RES ovarian, 110% (inactive); in the test with T-47D breast it was 110% (inactive); with BT-549 breast it was 101% (inactive). Besides, the growth with MDA-MB-435 melanoma is 111% (inactive); in the test on SW-620 colon, 108% (inactive); with MCF7 breast, 95.2% (inactive); in the test with HCT-116 colon, 98.5% (inactive); in the test on KM12 colon, 110% (inactive).

Consider `Cn1cc(-c2cc3c(Nc4ccc(CC(=O)Nc5cc(C(C)(C)C)on5)cc4)ncnc3[nH]2)cn1`, for which the growth was 2.58% (active) in the test with SR leukemia; -2.19% (active) and -22.3% (active) in the test on RPMI-8226 leukemia; 4.54% (active) and 2.06% (active) with OVCAR-8 ovarian; -8.65% (active) and 5.67% (active) in the test on OVCAR-5 ovarian; -12.1% (active) and 5.44% (active) in the test with OVCAR-4 ovarian; -5.62% (active) and -14.8% (active) with SK-OV-3 ovarian. The growth is -12.2% (active) and 2.63% (active) in the test with IGROV1 ovarian; -15.1% (active) and -6.62% (active) with OVCAR-3 ovarian; -22.4% (active) and -15.2% (active) in the test with HS 578T breast; 79.5% (inactive) and 80.3% (inactive) with NCI/ADR-RES ovarian; -1.6% (active) and -13.9% (active) in the test on T-47D breast; -15% (active) and -15.8% (active) in the test with BT-549 breast. Besides, the growth with SW-620 colon is -7.24% (active) and 1.5% (active); in the test with MCF7 breast it was 4.99% (active) and 7.91% (active); in the test with HCT-116 colon, 0.379% (active) and 1.42% (active); in the test on HCC-2998 colon, -10.8% (active) and -2.61% (active); in the test with KM12 colon, -20.7% (active) and 3.37% (active).

As for `Nc1nc(SC/C=C/CCl)c2[nH]cnc2n1`, the growth with SR leukemia is 77.5% (inactive); in the test with RPMI-8226 leukemia, 100% (inactive); in the test on OVCAR-8 ovarian it was 103% (inactive) and 97.6% (inactive); in the test on OVCAR-5 ovarian, 109% (inactive) and 101% (inactive); in the test on OVCAR-4 ovarian it was 116% (inactive) and 100% (inactive); in the test with SK-OV-3 ovarian, 99.4% (inactive) and 112% (inactive). The growth was 114% (inactive) and 97.3% (inactive) in the test with IGROV1 ovarian; 117% (inactive) and 120% (inactive) in the test on OVCAR-3 ovarian; 112% (inactive) and 125% (inactive) with HS 578T breast; 103% (inactive) and 106% (inactive) in the test on NCI/ADR-RES ovarian; 108% (inactive) and 92.9% (inactive) with T-47D breast; 103% (inactive) and 126% (inactive) in the test with BT-549 breast. Moreover, the growth in the test with SW-620 colon is 105% (inactive) and 106% (inactive); in the test on MCF7 breast it was 125% (inactive) and 85.4% (inactive); in the test with HCT-116 colon, 104% (inactive) and 105% (inactive); with HCC-2998 colon it was 101% (inactive) and 103% (inactive); in the test on KM12 colon, 107% (inactive) and 111% (inactive).

For `O=C1CCN(Cc2ccccc2)C(=S)N1`, the growth in the test on SR leukemia is 65.4% (inactive) and 101% (inactive); in the test on RPMI-8226 leukemia, 94.5% (inactive) and 102% (inactive); in the test with OVCAR-8 ovarian it was 106% (inactive) and 107% (inactive); in the test with OVCAR-5 ovarian, 106% (inactive) and 101% (inactive); with OVCAR-4 ovarian, 100% (inactive); in the test on SK-OV-3 ovarian it was 101% (inactive). The growth in the test on IGROV1 ovarian is 92.4% (inactive) and 91.5% (inactive); with OVCAR-3 ovarian it was 123% (inactive) and 103% (inactive); with HS 578T breast, 114% (inactive) and 81.7% (inactive); with NCI/ADR-RES ovarian, 106% (inactive) and 103% (inactive); in the test on T-47D breast it was 113% (inactive) and 103% (inactive); in the test on BT-549 breast it was 101% (inactive) and 117% (inactive). In addition, the growth in the test with MDA-MB-435 melanoma is 108% (inactive) and 105% (inactive); in the test with SW-620 colon it was 105% (inactive); in the test on MCF7 breast it was 119% (inactive) and 86% (inactive); in the test on HCC-2998 colon, 98.8% (inactive) and 99.9% (inactive); in the test with KM12 colon it was 104% (inactive) and 105% (inactive).
